{
  "source": "PubChem BioAssay (Tox21)",
  "note": "Results filed as inconclusive are left out. A number with no mark means an inactive call. Calls of active or inactive are those of the source. Calls follow the shape of the dose curve; as a rule, active = well fitted inhibition curve with a large enough effect in the signal ratio in the repeat runs (not every such curve was filed as active); inconclusive = weak or mixed curves, or effect the other way; inactive = no such curve, though single readings can be large or run the other way; the % refers to the signal ratio. % is scaled to controls: 0 for no effect and ±100 for the full control effect; potency is read from the fitted curve at half-maximal effect.",
  "data": [
    {"molecular_target": "Androgen receptor (Homo sapiens) (UniProt P10275)", "sequence (P10275 whole entry, looked up)": "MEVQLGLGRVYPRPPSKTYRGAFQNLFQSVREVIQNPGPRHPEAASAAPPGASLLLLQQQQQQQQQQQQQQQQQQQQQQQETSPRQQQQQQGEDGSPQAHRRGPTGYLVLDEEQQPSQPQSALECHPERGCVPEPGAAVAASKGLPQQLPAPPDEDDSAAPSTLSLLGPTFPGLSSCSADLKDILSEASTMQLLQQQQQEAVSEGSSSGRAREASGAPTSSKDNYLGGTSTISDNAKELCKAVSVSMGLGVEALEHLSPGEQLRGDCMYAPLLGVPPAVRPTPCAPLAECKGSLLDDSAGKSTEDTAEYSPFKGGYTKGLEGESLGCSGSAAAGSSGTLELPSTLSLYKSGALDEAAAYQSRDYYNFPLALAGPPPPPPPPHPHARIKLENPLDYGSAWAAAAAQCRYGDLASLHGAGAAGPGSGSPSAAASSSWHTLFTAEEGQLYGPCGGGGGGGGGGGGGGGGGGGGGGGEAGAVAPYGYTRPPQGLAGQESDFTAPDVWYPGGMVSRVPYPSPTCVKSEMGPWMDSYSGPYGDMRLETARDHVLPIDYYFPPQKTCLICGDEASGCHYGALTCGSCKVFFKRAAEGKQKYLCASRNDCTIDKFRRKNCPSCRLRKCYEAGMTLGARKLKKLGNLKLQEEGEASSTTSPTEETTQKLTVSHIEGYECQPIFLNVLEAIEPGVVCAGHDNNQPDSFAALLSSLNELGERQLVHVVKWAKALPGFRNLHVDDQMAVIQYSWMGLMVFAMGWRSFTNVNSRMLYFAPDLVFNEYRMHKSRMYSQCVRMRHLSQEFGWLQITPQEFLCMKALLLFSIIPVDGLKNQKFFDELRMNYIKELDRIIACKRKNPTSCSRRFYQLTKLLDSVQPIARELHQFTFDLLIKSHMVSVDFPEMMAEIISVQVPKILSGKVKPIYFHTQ", "test": "qHTS assay to identify small molecule antagonists of the androgen receptor (AR) signaling pathway (AID 743035)", "settings": "HEK293 AR-UAS-bla, R1881-stimulated, beta-lactamase FRET, 16 h; series mostly up to 58.5 µM; activity change, negative = inhibition: at the top concentration", "excerpt": "National Center for Advancing Translational Sciences [NCATS]\nNIH Chemical Genomics Center [NCGC]\nU.S. Environmental Protection Agency [EPA]\nNational Institutes of Environmental Health Sciences [NIEHS]\nNational Toxicology Program [NTP]\nU.S. Food and Drug Administration [FDA]\nAndrogen receptor (AR), a nuclear hormone receptor, plays a critical role in AR-dependent prostate cancer and other androgen related diseases. Endocrine disrupting chemicals (EDCs) and their interactions with steroid hormone receptors like AR may cause disruption of normal endocrine function as well as interfere with metabolic homeostasis, reproduction, developmental and behavioral functions. To identify the compounds that inhibit AR signaling, GeneBLAzer AR-UAS-bla-GripTite cell line (Invitrogen, Carlsbad, CA, USA) containing a beta-lactamase reporter gene under control of an Upstream Activator Sequence (UAS) stably integrated into HEK293 cells was used to screen the Tox21 10K compound library.\nTox21 Assay Protocol Summary:\nAR-bla cells were dispensed at 2,000 cells/5 uL of assay medium per well into black wall/clear-bottom 1536-well plates using a Multidrop Combi (ThermoFisher Scientific, Waltham, MA) dispenser. After the assay plates were incubated at a 37C and 5% CO2 for 4 hr, 23 nL of compounds dissolved in DMSO, positive controls or DMSO only was transferred to the assay plate by a Pintool station (Kalypsys, San Diego, CA), followed by addition of 1 uL of agonist (R1881) in culture medium using a Bioraptr Flying Reagent Dispenser (FRD) workstation (Beckman Coulter, Indianapolis, IN, USA). The plates were incubated at a 37C and 5% CO2 for 16 h. After 1 uL of LiveBLAzerTM B/G FRET substrate was added using a Bioraptr FRD, the plates were incubated at room temperature for 2 h and fluorescence intensity was measured by an Envision plate reader (PerkinElmer, Shelton, CT).", "values": [
      {"smiles": "COC(=O)CC(C(C)=O)C(=O)OC", "note": "(stereo not drawn)", "activity change, negative = inhibition": "-1.02%"},
      {"smiles": "O=C(Oc1ccccc1)c1ccc2ccccc2c1O", "activity change, negative = inhibition": "-5.96%"},
      {"smiles": "CN1C(CSCC(F)(F)F)Nc2cc(Cl)c(S(N)(=O)=O)cc2S1(=O)=O", "note": "(stereo not drawn)", "activity change, negative = inhibition": "-4.95%"},
      {"smiles": "CCN(CC)c1ccc(C(=C2C=CC(=[N+](CC)CC)C=C2)c2ccc(S(=O)(=O)O)cc2S(=O)(=O)[O-])cc1", "activity change, negative = inhibition": "-7.58%"},
      {"smiles": "BrC(Br)C(Br)Br", "activity change, negative = inhibition": "1.09%"},
      {"smiles": "CC1CCCC(=O)C1=O", "note": "(stereo not drawn)", "activity change, negative = inhibition": "2.66%"},
      {"smiles": "Nc1c(Cl)cc(Cl)cc1[N+](=O)[O-]", "activity change, negative = inhibition": "-18.2%"},
      {"smiles": "C1=CCC2CC=CC2C1", "note": "(stereo not drawn)", "activity change, negative = inhibition": "11.8%"},
      {"smiles": "C=Cc1ccc(OC(C)=O)cc1", "activity change, negative = inhibition": "12.9%"},
      {"smiles": "Cc1cn([C@H]2C[C@H](F)[C@@H](CO)O2)c(=O)[nH]c1=O", "activity change, negative = inhibition": "-25.9%"},
      {"smiles": "O=C(C(=O)c1ccco1)c1ccco1", "activity change, negative = inhibition": "-0.955% [at 78.9 µM]"},
      {"smiles": "COC(=O)C1=C(C)NC(C)=C(C(=O)OC(C)(C)CN(C)CCC(c2ccccc2)c2ccccc2)C1c1cccc([N+](=O)[O-])c1", "note": "(stereo not drawn)", "Potency": "23.9 µM (active)"},
      {"smiles": "Nc1ccc(F)cc1", "activity change, negative = inhibition": "-29% [at 78.9 µM]"},
      {"smiles": "CC1CCC(C(C)CS)CC1S", "note": "(stereo not drawn)", "activity change, negative = inhibition": "4%"},
      {"smiles": "CCCCCCCCCCCCCC(=O)OCC(O)CO", "note": "(stereo not drawn)", "activity change, negative = inhibition": "2.68%"},
      {"smiles": "O=C1CC[C@@H](C(=O)O)N1", "activity change, negative = inhibition": "1.75%"},
      {"smiles": "CCOC(=O)c1ccc(NC(=O)CN2CCCCC2)cc1", "activity change, negative = inhibition": "-8.71%"},
      {"smiles": "CCc1ccc(C)cc1", "activity change, negative = inhibition": "4.93%"},
      {"smiles": "CCC(C)(C)C(=O)O", "activity change, negative = inhibition": "0.991%"},
      {"smiles": "CCC(CO)(CO)CO", "activity change, negative = inhibition": "-0.517% [at 78.9 µM]"},
      {"smiles": "CCCCCCCCCCCCCOS(=O)(=O)O", "activity change, negative = inhibition": "-3.81%"},
      {"smiles": "O=C(O)CCC(=O)c1ccc(-c2ccccc2)cc1", "activity change, negative = inhibition": "-7.64% [at 27 µM]"},
      {"smiles": "CCCCCCCC(=O)OCCCCCC", "activity change, negative = inhibition": "0.981%"}
    ]}
  ]
}
